For some of these results: Measured potencies and affinities stand elsewhere.

Common to all, as to parameters: scale not given: direction of the effect not stated beside the values
For assay [1], the target named is Protein translocase subunit SecA (Escherichia coli (strain K12)) (UniProt P10408). Briefly: Assay to Identify E. coli SecA ATPase Inhibitors. Type of assay: functional. Particulars: 30 µM.
Assay [2] addresses T1, Ubiquitin-activating enzyme e1, putative (Leishmania donovani (strain BPK282A1)) (UniProt E9BSI1).
T1 sequence (whole entry): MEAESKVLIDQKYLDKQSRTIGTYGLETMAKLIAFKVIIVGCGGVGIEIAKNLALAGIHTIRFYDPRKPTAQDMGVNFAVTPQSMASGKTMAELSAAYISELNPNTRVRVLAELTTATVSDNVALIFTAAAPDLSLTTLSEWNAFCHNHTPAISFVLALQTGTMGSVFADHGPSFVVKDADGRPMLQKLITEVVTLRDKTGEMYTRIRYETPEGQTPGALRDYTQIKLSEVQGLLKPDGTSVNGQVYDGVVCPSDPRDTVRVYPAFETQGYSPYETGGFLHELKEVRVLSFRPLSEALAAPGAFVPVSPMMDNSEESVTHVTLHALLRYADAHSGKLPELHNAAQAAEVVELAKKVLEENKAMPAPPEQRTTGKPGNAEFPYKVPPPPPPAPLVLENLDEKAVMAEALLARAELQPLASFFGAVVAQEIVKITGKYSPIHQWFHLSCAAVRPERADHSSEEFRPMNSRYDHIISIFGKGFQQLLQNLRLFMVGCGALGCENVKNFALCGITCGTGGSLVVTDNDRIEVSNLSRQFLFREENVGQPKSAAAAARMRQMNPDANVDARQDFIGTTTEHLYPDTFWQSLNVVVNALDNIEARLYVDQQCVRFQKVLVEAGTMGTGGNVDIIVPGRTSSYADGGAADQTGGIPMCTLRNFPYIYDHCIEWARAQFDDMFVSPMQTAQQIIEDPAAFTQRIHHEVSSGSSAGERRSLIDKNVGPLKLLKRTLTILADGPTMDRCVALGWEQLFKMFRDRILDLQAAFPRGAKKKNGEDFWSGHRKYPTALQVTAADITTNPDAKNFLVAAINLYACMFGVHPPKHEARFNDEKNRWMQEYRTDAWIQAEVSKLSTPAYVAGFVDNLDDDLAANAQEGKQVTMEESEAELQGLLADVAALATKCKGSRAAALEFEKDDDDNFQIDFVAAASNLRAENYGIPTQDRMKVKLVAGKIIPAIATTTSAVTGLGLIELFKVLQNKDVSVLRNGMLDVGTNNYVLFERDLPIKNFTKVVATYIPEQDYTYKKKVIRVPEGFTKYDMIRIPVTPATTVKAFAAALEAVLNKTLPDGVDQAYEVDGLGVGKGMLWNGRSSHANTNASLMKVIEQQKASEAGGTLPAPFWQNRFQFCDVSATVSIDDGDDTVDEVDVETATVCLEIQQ
Kind of assay: Leishmania donovani Ubiquitin Activating Enzyme (LdE1). It counts as functional. The following applies: 30 µM.

For assay [3], the target named is AMP-activated protein kinase, AMPK (Homo sapiens) (UniProt P54646+O43741+P54619+Q9UGJ0+Q9Y478+Q13131+Q9UGI9). Briefly: AMP-dependent Kinase enzyme assay. An in vitro enzyme assay that detects ADP turnover that is directly proportional to AMPK activity. This uses naive AMPK that is activated during the assay with MK-8722. It counts as functional. Particulars: 30 µM.

Assay [4] concerns the target Sialic acid-binding Ig-like lectin 9 (Homo sapiens) (UniProt Q9Y336). Briefly: Hs-Siglec9 ALPHAscreen SOP 20170721. The following applies: 10 µM. In general terms: Alpha assays give light when donor and acceptor beads are brought close together.
The subject of another assay is Trypanosoma cruzi. Kind of assay: Trypanosoma cruzi phosphomannomutase and mannose-1-phosphate guanylyltransferase assay. It counts as functional. Particulars: 10 µM.
Assay [5] deals with T2, Arginase-2, mitochondrial (Homo sapiens) (UniProt P78540).
T2 sequence (whole entry): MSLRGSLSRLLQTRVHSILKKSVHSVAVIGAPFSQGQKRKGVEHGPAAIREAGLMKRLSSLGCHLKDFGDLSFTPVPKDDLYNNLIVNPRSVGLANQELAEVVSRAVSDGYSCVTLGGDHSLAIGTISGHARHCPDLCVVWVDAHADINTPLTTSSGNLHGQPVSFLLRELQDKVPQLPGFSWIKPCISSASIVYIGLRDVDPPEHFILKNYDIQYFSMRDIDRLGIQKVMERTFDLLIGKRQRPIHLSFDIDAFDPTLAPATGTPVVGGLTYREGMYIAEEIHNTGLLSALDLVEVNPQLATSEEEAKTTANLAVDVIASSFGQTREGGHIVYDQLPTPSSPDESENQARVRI
Briefly: in vitro enzyme assay to detect the production of urea directly proportional to the activity of Arginase II. Note: in the data most compounds retested in dose-response had high values. Type of assay: functional. Particulars: 33.3 µM.

Assay [6] deals with T3, Proteasome subunit beta (Trypanosoma cruzi) (UniProt O96673).
T3 sequence (whole entry): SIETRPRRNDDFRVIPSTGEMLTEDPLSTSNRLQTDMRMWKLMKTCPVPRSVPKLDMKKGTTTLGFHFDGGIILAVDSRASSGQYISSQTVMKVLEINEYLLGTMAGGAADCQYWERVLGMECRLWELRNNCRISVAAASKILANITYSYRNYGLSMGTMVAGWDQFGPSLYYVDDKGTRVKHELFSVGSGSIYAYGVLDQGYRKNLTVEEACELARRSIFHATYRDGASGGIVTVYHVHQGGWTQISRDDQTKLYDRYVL
Briefly: Trypanosoma cruzi proteasome chymotrypsin-like activity (TcProtChymo) assay. Note: in the data most compounds retested in dose-response had high values. Particulars: 9.37 µM. It counts as functional.

Another assay is filed under the species Homo sapiens. Briefly: To identify inhibition of the IFN signalling (Jak-Stat) pathway via expression of an eGFP reporter gene under the control of an IFN-stimulated response element (ISRE) containing MxA promoter. The following applies: 30 µM. It counts as functional. In general terms: Reporter assays use an easily measured gene product as a stand-in for the process of interest.

Assay [7] has as its target T4, Tyrosyl-tRNA synthetase, putative (Trypanosoma cruzi (strain CL Brener)) (UniProt Q4DSP6).
T4 sequence (whole entry): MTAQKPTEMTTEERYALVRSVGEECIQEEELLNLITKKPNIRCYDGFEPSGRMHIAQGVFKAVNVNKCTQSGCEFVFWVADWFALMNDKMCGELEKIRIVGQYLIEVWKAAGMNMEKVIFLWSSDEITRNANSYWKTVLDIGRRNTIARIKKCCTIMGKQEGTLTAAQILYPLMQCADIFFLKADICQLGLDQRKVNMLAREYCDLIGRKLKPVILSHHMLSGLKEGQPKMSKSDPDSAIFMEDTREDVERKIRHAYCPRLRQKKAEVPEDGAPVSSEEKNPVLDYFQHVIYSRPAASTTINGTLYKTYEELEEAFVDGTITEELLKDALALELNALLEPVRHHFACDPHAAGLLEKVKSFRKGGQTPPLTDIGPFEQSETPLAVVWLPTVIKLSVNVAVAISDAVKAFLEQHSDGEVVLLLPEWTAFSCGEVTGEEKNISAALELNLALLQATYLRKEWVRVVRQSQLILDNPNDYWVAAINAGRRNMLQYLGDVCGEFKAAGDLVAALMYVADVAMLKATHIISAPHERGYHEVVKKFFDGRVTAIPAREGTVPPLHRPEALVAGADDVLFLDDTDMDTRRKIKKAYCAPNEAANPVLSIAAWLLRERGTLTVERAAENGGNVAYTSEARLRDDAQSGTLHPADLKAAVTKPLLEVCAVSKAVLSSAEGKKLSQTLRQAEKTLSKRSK
Briefly: Trypanosoma cruzi tyrosyl tRNA synthetase (TcYRS) _High Tyrosine SOP. Note: in the data most compounds retested in dose-response had high values. It counts as functional. The following applies: 30 µM.

For assay [8], the target named is T4, Tyrosyl-tRNA synthetase, putative (Trypanosoma cruzi (strain CL Brener)). Briefly: Trypanosoma cruzi tyrosyl tRNA synthetase (TcYRS) SOP. Type of assay: functional. The following applies: 30 µM.
Assay [9] has as its target Chromo domain-containing protein 1 (Saccharomyces cerevisiae (strain ATCC 204508 / S288c) (Baker's yeast)) (UniProt P32657). Kind of assay: ScCHD-1 Enzyme Inhibition Assay. Note: in the data most compounds retested in dose-response had high values. Type of assay: functional. The following applies: 30 µM.

Sialic acid-binding Ig-like lectin 9 (Homo sapiens), sequence (Q9Y336 whole entry): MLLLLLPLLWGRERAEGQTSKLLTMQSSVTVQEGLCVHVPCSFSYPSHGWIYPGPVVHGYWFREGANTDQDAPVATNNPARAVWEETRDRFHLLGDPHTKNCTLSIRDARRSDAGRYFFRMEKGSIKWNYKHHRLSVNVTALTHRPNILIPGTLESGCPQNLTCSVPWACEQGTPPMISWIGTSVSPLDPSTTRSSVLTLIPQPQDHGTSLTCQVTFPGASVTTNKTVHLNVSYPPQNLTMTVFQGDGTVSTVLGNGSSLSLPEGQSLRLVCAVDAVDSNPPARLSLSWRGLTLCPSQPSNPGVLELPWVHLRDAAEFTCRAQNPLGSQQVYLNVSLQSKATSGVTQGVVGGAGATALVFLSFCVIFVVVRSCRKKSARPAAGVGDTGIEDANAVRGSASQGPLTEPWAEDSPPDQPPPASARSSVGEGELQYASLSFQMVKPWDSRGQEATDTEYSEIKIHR
Protein translocase subunit SecA (Escherichia coli (strain K12)), sequence (P10408 whole entry): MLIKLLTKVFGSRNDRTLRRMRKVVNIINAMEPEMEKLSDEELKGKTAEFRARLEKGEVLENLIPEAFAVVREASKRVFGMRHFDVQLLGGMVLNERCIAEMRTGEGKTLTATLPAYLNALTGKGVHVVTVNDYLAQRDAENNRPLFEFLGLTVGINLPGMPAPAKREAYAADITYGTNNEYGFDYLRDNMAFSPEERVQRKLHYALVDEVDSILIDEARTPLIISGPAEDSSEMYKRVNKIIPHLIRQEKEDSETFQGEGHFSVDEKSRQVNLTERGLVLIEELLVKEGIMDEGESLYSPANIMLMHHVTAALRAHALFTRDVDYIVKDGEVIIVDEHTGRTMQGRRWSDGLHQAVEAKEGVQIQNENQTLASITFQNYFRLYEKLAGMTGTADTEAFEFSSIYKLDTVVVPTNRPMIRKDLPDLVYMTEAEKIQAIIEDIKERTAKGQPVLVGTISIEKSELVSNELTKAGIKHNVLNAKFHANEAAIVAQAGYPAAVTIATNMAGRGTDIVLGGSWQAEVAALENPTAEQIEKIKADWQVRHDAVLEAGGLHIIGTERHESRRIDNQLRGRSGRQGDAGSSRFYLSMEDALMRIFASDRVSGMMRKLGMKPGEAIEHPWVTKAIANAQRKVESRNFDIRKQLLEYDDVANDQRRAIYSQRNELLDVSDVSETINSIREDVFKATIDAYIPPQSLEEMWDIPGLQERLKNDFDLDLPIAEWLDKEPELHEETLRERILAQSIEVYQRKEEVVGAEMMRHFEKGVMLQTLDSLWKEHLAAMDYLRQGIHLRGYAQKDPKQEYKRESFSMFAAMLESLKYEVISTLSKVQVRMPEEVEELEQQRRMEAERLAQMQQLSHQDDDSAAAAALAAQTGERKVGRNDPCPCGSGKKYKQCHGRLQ
Chromo domain-containing protein 1 (Saccharomyces cerevisiae (strain ATCC 204508 / S288c) (Baker's yeast)), sequence (P32657 whole entry, the tested form may be a part): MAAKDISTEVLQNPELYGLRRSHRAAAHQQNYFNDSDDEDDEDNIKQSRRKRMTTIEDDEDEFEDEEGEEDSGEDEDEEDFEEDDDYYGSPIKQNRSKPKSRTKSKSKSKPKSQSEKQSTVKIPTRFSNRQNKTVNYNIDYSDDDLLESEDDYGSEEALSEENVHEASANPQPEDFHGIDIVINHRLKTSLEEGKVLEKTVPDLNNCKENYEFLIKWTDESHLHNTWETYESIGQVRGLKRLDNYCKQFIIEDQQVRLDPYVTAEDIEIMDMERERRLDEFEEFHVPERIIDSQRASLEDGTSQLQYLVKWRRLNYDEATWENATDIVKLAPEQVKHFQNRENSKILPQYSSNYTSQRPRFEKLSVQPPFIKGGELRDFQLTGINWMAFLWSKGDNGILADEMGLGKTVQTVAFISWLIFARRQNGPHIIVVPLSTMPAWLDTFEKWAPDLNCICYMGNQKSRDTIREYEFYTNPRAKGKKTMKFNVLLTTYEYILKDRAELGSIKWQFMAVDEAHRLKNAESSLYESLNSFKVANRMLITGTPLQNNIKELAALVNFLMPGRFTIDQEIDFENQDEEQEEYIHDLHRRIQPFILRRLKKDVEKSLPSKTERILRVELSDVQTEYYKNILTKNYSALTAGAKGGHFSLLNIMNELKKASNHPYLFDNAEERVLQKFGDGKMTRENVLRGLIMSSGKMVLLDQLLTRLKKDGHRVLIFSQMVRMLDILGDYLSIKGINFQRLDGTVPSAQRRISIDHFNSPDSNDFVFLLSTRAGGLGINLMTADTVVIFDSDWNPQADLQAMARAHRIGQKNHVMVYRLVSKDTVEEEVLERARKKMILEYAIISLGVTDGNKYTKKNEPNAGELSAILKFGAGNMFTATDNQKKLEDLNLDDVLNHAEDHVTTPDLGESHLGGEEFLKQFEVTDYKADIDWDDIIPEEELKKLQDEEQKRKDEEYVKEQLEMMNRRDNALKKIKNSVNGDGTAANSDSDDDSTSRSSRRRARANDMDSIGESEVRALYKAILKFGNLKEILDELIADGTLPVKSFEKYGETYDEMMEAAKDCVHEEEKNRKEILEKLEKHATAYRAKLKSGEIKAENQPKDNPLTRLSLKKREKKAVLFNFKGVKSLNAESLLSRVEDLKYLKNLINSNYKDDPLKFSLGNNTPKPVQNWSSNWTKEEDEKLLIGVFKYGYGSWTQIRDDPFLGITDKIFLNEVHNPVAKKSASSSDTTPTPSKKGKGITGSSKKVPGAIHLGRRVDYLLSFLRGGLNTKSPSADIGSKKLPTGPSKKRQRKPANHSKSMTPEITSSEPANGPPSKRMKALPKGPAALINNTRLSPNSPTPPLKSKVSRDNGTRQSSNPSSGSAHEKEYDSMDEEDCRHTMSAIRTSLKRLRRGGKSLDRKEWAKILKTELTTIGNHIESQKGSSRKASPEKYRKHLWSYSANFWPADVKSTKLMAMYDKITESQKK

Regarding `COc1ccccc1C(=O)N(C)Cc1ncc(C)c(OC)c1C`, the Percent Effect in assay [1] is -0.917%; in assay [2], -2.6%; in assay [3], 2.31%; in assay [4] it was 10.5%; with Trypanosoma cruzi, -1.86%; in [5], 0.21%. In addition, the Percent Effect is 3.8% in assay [6]; 5.2% in the assay filed under Homo sapiens; -0.952% in assay [7]; -2.35% in assay [8]; -15.8% in assay [9].

As to `O=C(c1cccc(CN2CCCC2)c1)N1CCCC(n2cncn2)C1` (stereo unspecified), the Percent Effect was -4.8% in [1]; 21.6% in assay [2]; -12.1% in assay [3]; -3.07% in assay [4]; -0.849% in the assay with Trypanosoma cruzi; -10% in assay [5]. In addition, the Percent Effect is 16.2% in assay [6]; 23.3% in the assay listed under Homo sapiens; 6.4% in [7]; 16.1% in assay [8]; -2.99% in assay [9].

`CS(=O)(=O)N1CCCC12CCCN(S(=O)(=O)c1ccc(F)cc1)C2` (stereo unspecified): the Percent Effect in [1] was -3.85%; in assay [2], 5.41%; in assay [3], -33.3%; in assay [4], -0.0111%; in the assay with Trypanosoma cruzi it was -5.18%; in [5], 1.24%. The Percent Effect in assay [6] was 10.7%; in the assay filed under Homo sapiens, -4.37%; in assay [7] it was 6.45%; in [8], 6.17%; in [9], -9.7%.

For the molecule `Cc1nnc(N2CCC(CN(C)C(C)C)CC2)c(C#N)c1C`, the Percent Effect is -4.73% in assay [1]; 2.6% in assay [2]; -19% in [3]; -13.1% in [4]; 9.89% in the assay with Trypanosoma cruzi; -4% in assay [5]. The Percent Effect in assay [6] was 3.64%; in the assay filed under Homo sapiens it was 4.7%; in assay [7], 3.81%; in assay [8], 11.8%; in assay [9], -23.4%.

`Cn1ccnc1CN1CCN(CC(O)c2ccco2)CC1` (stereo unspecified): the Percent Effect was -7.57% in [1]; 18.2% in assay [2]; -3.75% in [3]; -8.89% in assay [4]; -1.86% in the assay on Trypanosoma cruzi; -0.632% in [5]. Besides, the Percent Effect in [6] was 17.4%; in the assay filed under Homo sapiens, 16.1%; in [7] it was 6.67%; in assay [8], 7.06%; in assay [9], -4.92%.

In the case of `Cc1occc1C(=O)N1CCc2ncnc(-c3cnn(C)c3)c2CC1`, the Percent Effect was -2.67% in assay [1]; -5.41% in assay [2]; -4.37% in [3]; 0.728% in assay [4]; 6.75% in the assay on Trypanosoma cruzi; -1.24% in assay [5]. Moreover, the Percent Effect in [6] was 4.21%; in the assay listed under Homo sapiens, 4.88%; in assay [7] it was 1.07%; in assay [8] it was 3.7%; in assay [9] it was -4.52%.

In the case of `CCOc1ccc(Cl)cc1CNCCCn1ccnc1`, the Percent Effect was -0.524% in [1]; 6.67% in assay [2]; 7.15% in assay [3]; -7.03% in assay [4]; -5.5% in the assay with Trypanosoma cruzi; -9.68% in assay [5]. The Percent Effect is 19% in assay [6]; 11% in the assay listed under Homo sapiens; -2.12% in [7]; 5.13% in assay [8]; -11.2% in assay [9].

Turning to `Cc1cnn(CCCNC(=O)N2CCCCC(N3CCCC3)C2)c1` (stereo unspecified), the Percent Effect in [1] was -2.45%; in assay [2], 15.8%; in assay [3], 0.679%; in [4], 7.49%; with Trypanosoma cruzi, 3.19%; in assay [5], 4.21%. Besides, the Percent Effect in assay [6] was 15.5%; in the assay listed under Homo sapiens, 8.88%; in [7] it was 8.33%; in assay [8], 19.5%; in assay [9], -2.25%.

In the case of `NC(=O)C1CCN(C(=O)CCn2ccc3cc(Br)ccc32)CC1`, the Percent Effect in assay [1] was -0.921%; in [2] it was 4.17%; in [3], -4.65%; in assay [4], 21.5%; in the assay on Trypanosoma cruzi, 2.43%; in [5], 14.6%. Further, the Percent Effect is 2.63% in [6]; -3.52% in the assay filed under Homo sapiens; 3.16% in assay [7]; 2.56% in [8]; -4.07% in assay [9].

Regarding `CN(CCO)Cc1nnc(C2CCN(C3CCCCC3)CC2)n1C`, the Percent Effect is -3.52% in assay [1]; 8% in [2]; 0.423% in assay [3]; -0.412% in assay [4]; -3.41% in the assay with Trypanosoma cruzi; 2.08% in assay [5]. The Percent Effect in assay [6] was 18.1%; in the assay filed under Homo sapiens, 10.8%; in [7] it was 2.73%; in [8], 11.1%; in assay [9], -6.36%.

Consider `O=C(Cn1ccnc1)N1C[C@@H]2CC[C@H](Oc3ccccc3)[C@@H]2C1`, for which the Percent Effect in assay [1] was -4.17%; in [2], 9.46%; in assay [3], 7.42%; in assay [4], -4.28%; with Trypanosoma cruzi, 2.77%; in assay [5], -1.16%. Also, the Percent Effect was 16.2% in assay [6]; 12.3% in the assay filed under Homo sapiens; 3.23% in assay [7]; 11.7% in [8]; -11.8% in [9].

For the origin of these results see ChEMBL document CHEMBL3988442, “University of Dundee, Small-Polar-MMV Screening Library” (2021).
